# Source: PubChem BioAssay (NCI)
# The panel holds about 83,000 compounds, 20% with a hit somewhere; the sample as a whole holds those more often.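 Percent growth is the endpoint: 0 to 100 indicates growth inhibition (40 means 60% inhibition), 0 means no net growth, and negative values indicate cell death.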 A number with no mark means an inactive call. Active and inactive are the calls of the source. Rule for the calls: active = growth percent below 10; inactive = the rest.
# Test system: DU-145 prostate
# Test: NCI-60 one-dose screen, 48 h (100 = growth as untreated, 0 = no growth, -100 = all killed)
# Conditions: 10 µM unless noted
row,SMILES,growth
1,CNc1sc(S(=O)(=O)NC)nc1S(=O)(=O)c1ccc(C)cc1,107%
2,COc1cccc(N2CCN(C3=C(Cl)C(=O)c4ncccc4C3=O)CC2)c1,59.2%
3,O=C1[C@@H]2Cc3c([nH]c4ccccc34)[C@@H](c3ccc(Cl)cc3)N2C(=O)CN1C1CCN(Cc2ccccc2)CC1,57.5%
4,CC(=O)OCCCCN1C=C/C(=C\C(=O)n2ccc3ccccc32)c2ccccc21,109%
5,CN1CCN(c2ccc(Nc3nc(NCCNS(=O)(=O)c4ccc5ccccc5c4)c4sccc4n3)cc2)CC1,84%
6,CC1=C(C)C(=O)C(Nc2ccc3c(c2)OCCO3)=C(Br)C1=O,107%
7,C=C(C)[C@@H]1CC[C@]2(C(=O)NC3CCCCC3)CC[C@]3(C)[C@H](CC[C@@H]4[C@@]5(C)CC[C@H](N)C(C)(C)[C@@H]5CC[C@]43C)[C@@H]12,105%
8,CCOC(=O)c1c(NC(=O)c2ccc(C(F)(F)F)cc2)sc2c3c(ccc12)OCN(C)C3,21.6%
9,C#CCN(C)CCCOc1ccc(NCc2ccc(/C=C/C(=O)NO)cc2)cc1Cl,13.7%
10,COc1cc(/C=N\NC(=O)c2ccc3nc(-c4ccc(Br)cc4)[nH]c3c2)cc(OC)c1OC,65.6%
11,C=C1CCc2nc(SCC(=O)O)ccc2N1,110%
12,CN1CCC[C@]2(C)[C@H]3CC[C@@H]4[C@@H]5[C@H]6OC[C@@]5(CCC6(C)C)CC[C@@]4(C)[C@]3(C)CC[C@H]2C1(C)C,56.2%
13,C=C(C=O)[C@@H]1CC[C@]2(C(=O)O)CC[C@]3(C)C(CC[C@@H]4[C@@](C)(CCC#N)[C@H](C(=C)C=O)CC[C@]43C)[C@@H]12 (stereo partly drawn),43.2%
14,NCCNC(=O)c1cccc(COc2ccccc2NC(=O)c2cc(Cl)c(Cl)[nH]2)c1,92.6%
15,COc1ccc(C2c3[nH]c4ccc(Cl)cc4c3CCN2c2oc(CO)nc2C#N)cc1 (stereo not drawn),57.3%
16,CN(C)c1ccc(-c2cc(-c3c[nH]c4ccccc34)nc(N)c2C#N)cc1,49.2%
17,COc1ccccc1/C=C1\Oc2ccc(O)c(O)c2C1=O,98.4%

row,SMILES,growth
1,CCCCCc1ccc(S(=O)(=O)Nc2cc(-c3csc(N)n3)ccc2OC)cc1,107%
2,O=C(O)c1ccc(-n2c(=O)n(-c3cccc(C(F)(F)F)c3)c(=O)c3cc(-c4ccc(F)cc4F)ccc32)cc1,25.9%
3,Nn1c(=O)n(-c2cccc(C(F)(F)F)c2)c(=O)c2cc(-c3ccc(F)cc3F)ccc21,24.4%
4,CCCCN1C(=O)/C(=c2\sc3n(c2=O)C2C(NN=3)N(CC)C(=O)N2CC)c2cc(C)ccc21 (stereo not drawn),98.7%
5,CC(C)[C@H]1c2[nH]c3ccccc3c2C[C@H]2C(=O)N(CCCCCCC(=O)NO)CC(=O)N12,92.4%
6,O=C(N/N=C\c1ccc(F)cc1)c1ccc2nc(-c3ccc(Br)cc3)[nH]c2c1,-22.1% (active)
7,NC1[C@H]2CN(c3cnc(C(=O)Nc4cc(F)cc5cccnc45)cn3)C[C@@H]12 (stereo partly drawn),76.4%
8,Cc1ccsc1[C@H]1c2[nH]c3ccccc3c2C[C@H]2C(=O)N(CCCCCCC(=O)NO)CC(=O)N12,90.6%
9,CC(=O)N(O)CCCCCNC(=O)CCC(=O)N(O)CCCCCNC(=O)CCC(=O)N(O)CCCCCN(CCCCCCCCCC[P+](c1ccccc1)(c1ccccc1)c1ccccc1)CCCCCCCCCC[P+](c1ccccc1)(c1ccccc1)c1ccccc1,14.9%
10,O=c1nc(Nc2ccc([N+](=O)[O-])cc2O)sc2ccccc12,25.1%
11,Cc1cc2nc(C(Cl)Cl)nc(-c3ccc(S(=O)(=O)N(C)C)cc3)n2n1,45.1%
12,C/C(CC1(O)C(=O)Nc2ccccc21)=N\O (stereo not drawn),109%
13,C[C@]12CC[C@H]3[C@@H](CC=C4C[C@@H](O)CC[C@@]43C)[C@@H]1CC[C@@H]2[C@](C)(O)CCc1cccnc1,53.5%
14,O=C(CSc1nnc(-c2cccs2)n1-c1ccccc1)Nc1ccccc1F,102%
15,CC(=C(c1ccc(OCCCN(C)C)cc1)c1ccc(OCCCN(C)C)cc1)c1ccc(Cl)cc1,98%
16,O=C(CSc1nc2ccccc2c(=O)n1-c1ccc(Cl)c(Cl)c1)Nc1ccc(S(=O)(=O)Nc2ccc(Cl)nn2)cc1,101%
